# Assay results from PubChem BioAssay.
# Unmarked numbers belong to inactive results. How the calls were made is not given here.
# Biological target: Pantothenate synthetase (Mycobacterium tuberculosis (strain ATCC 25618 / H37Rv)) (UniProt P9WIL5)
# Experiment: Recombinant Mtb pantothenate synthetase (PanC) inhibitors, coupled enzyme, confirmatory (AID 375);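 further: 0% = full reaction with vehicle and 100% = no enzyme background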
# Settings: coupled enzyme assay; at 10 µM, active compounds read high
# Chain of Pantothenate synthetase (Mycobacterium tuberculosis (strain ATCC 25618 / H37Rv)) (P9WIL5 whole entry, looked up): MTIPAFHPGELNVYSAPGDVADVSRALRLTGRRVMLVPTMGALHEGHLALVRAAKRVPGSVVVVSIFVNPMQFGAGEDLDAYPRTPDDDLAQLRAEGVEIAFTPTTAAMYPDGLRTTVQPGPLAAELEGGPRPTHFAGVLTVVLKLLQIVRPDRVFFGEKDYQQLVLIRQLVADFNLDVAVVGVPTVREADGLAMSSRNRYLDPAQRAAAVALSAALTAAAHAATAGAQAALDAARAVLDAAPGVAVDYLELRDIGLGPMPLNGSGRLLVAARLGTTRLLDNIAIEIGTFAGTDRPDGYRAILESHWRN
row,SMILES,inhibition [%]
1,C=CCSC1=C(C#N)C(c2ccccc2C)CC(=O)N1 (centres undefined),0
2,Cc1ccc(S(=O)(=O)NCCSc2nnnn2-c2ccc(C(N)=O)cc2)cc1,0
3,O=C(O)CCNc1ccc2c(c1)OCCO2,0
4,COc1ccc(CC(=O)OCC(=O)NC(=O)NC2CCCCC2)cc1,7
5,CCCn1c(SCC(=O)Nc2ccccc2C(=O)OC)nc2c1c(=O)n(C)c(=O)n2C,3
6,COc1cccc(C2CC(=O)Nc3c2c(=O)n(C)c(=O)n3C)c1OC (centres undefined),6
7,Cc1ccc(S(=O)(=O)Nc2nc3ccccc3nc2NCc2ccco2)cc1,3
8,CCOc1ccccc1N1CC(O)=C(c2nc3ccccc3s2)C1=N,9
9,COC(=O)c1cn(NC(=O)C2CCCO2)c(=O)c2ccccc12 (centres undefined),0
10,C=C(C)Cn1c(N2CC(C)CC(C)C2)nc2c1c(=O)[nH]c(=O)n2C (centres undefined),0
11,CCOc1cc(C(=O)N(C)Cc2cc3cc(OC)ccc3[nH]c2=O)cc(OCC)c1OCC,0
12,O=[n+]1cc(-c2ccc(F)cc2)n([O-])c2c1CCC2,0
13,CCCCn1c(SCC(=O)Nc2ccc(OC)cc2)nc2ccc(N3CCOCC3)cc2c1=O,0
14,CCCN(CCC)C(=O)CC(c1ccc(F)cc1)c1ccco1 (centres undefined),1
15,Cc1ccc(S(=O)(=O)NC(C(=O)OCC(=O)NC2CCS(=O)(=O)C2)C(C)C)cc1 (centres undefined),0
16,O=C1CC(c2ccsc2)c2cc3c(cc2N1)OCCO3 (centres undefined),0
17,CCCc1nc(N2CCOCC2)c(C#N)c2c1CCCC2,4
18,COCCCNC(=O)CC(NS(=O)(=O)c1ccc(Cl)cc1)c1ccco1 (centres undefined),0
19,CC(=O)Nc1ccc(N=Cc2ccc[nH]2)cc1,0
20,CC(C)CCNC(=O)Cn1c(NCCC(C)C)nc2c1c(=O)n(C)c(=O)n2C,0

row,SMILES,inhibition [%]
1,COC(=O)CSc1cc(C)nc(NC(C)=O)n1,4
2,Clc1ccccc1CN1CCc2sccc2C1,0
3,CCOC(=O)c1cc2c(=O)n3cccc(C)c3nc2n(CCOC)c1=NC(=O)c1ccncc1,0
4,Cc1ccc(-c2cc(C(=O)Nc3cc(C)on3)c3ccccc3n2)c(C)c1,0
5,COCCn1c(C23CC4CC(CC(C4)C2)C3)n[nH]c1=S,0
6,CCOc1ccccc1-n1nnnc1SCC(=O)Nc1cc2oc3ccccc3c2cc1OC,0
7,CCOc1ccc2[nH]c(O)c(NC(C)=O)c2c1,0
8,Oc1ccc(-c2n[nH]c(=S)n2Cc2ccccc2)cc1,0
9,CCOC(=O)c1ccc2[nH]c3c(c2c1)CCCCC3=O,0
10,COc1ccccc1C(=O)NCC(c1cccnc1)N(C)C (centres undefined),0
11,O=C(Cn1c(SCC(=O)N2CCCc3ccccc32)nc2ccccc21)N1CCCC1,0
12,O=S(CC(O)COCc1ccc(Cl)cc1)c1ccccn1 (centres undefined),0
13,N#Cc1nc(-c2ccco2)oc1NCc1ccco1,11
14,Cc1cc(NS(=O)(=O)c2ccccc2)n(-c2ccccc2)n1,0
15,O=C(CN1C(=O)c2cccc3cccc1c23)Nc1ccccc1C(=O)NCc1ccco1,0
16,Cc1nc(C)c(C(=O)Nc2ccc(C)c(F)c2)o1,5
17,COC(=O)c1cc2oc(C)cc2n1CC(=O)N(C)c1ccccc1,0
18,Cc1ccccc1NC(=O)c1c(F)c(F)c(F)c(F)c1F,0
19,CN=C(Nc1cc(C)nn1-c1ccccc1)c1ccccc1,0
